Activity calls are given as the source filed them.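 How the source made its calls, unless noted: active means NADPH fluorescence slope more negative than the mean of all samples by about 3 SD, 99.7% confidence; inactive means the rest.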
Assays:
[1] = inhibitors of TNFa-induced NFkB p65 translocation, primary screen, imaging, HUVEC, MLSMR starter and 10KST1 sets (AID 438;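 active means inhibition above 20% together with a positive visual image hit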;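 further: compound added about 3h40 before a 20 min TNFalpha stimulation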;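 on inhibition: signal is the nuclear over cytoplasmic p65 intensity ratio per well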); details: HUVEC TNFa-induced p65 nuclear translocation; cell count: measured here: nuclei count (cytotoxicity indicator), at 2.08 µM; inhibition: at 2 µM, stronger effect = higher value, 0% TNFa-plus-vehicle, 100% no-TNFa wells
[2] = inhibitors of mutant huntingtin aggregation, primary screen, imaging, exon1htt(103Q)mCFP cells, high-content imaging (AID 483;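 active means visual image review flags a hit and inhibition of aggregation exceeds 20%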;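 further: compound exposure lasted 3 days before fixation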;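 on nuclei count: percent of the per-plate median nuclei count of sample wells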); details: exon1htt(103Q)mCFP cell line, aggregate imaging, at 2 µM; inhibition of aggregation: stronger effect = higher value; nuclei count: measured here: cell count, toxicity
[3] = inhibitors of E-selectin induction by TNFa, primary screen, imaging, HUVEC, immunofluorescence, MLSMR starter and 10KST1 sets (AID 487;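 active means visually confirmed hit in the image check and inhibition above 20%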;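 on inhibition: signal is fraction of cell area covered by stained E-selectin grains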;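 on nuclei count: 100% = median nuclei count of all wells on the same plate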); details: HUVEC TNFalpha-induced E-selectin immunofluorescence imaging, at 2 µM; inhibition: stronger effect = higher value; nuclei count: measured here: cell number, toxicity
[4] = molecular target: Voltage-gated potassium channel subunit beta-2 (Rattus norvegicus) (UniProt P62483); assay: KvBeta enzyme negative modulators, primary screen, biochemical, NADPH fluorescence (AID 622;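 active means fluorescence slope higher than the sample average by over 3 SD, cut at about -0.22 in these data, passing the limit was not always enough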;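 further: slope of raw intensity against log time taken from 70 to 1610 s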); details: recombinant KvBeta, 4-cyanobenzaldehyde reduction, at 10 µM, stronger effect = higher value
Chain of Voltage-gated potassium channel subunit beta-2 (Rattus norvegicus) (P62483 whole entry, looked up): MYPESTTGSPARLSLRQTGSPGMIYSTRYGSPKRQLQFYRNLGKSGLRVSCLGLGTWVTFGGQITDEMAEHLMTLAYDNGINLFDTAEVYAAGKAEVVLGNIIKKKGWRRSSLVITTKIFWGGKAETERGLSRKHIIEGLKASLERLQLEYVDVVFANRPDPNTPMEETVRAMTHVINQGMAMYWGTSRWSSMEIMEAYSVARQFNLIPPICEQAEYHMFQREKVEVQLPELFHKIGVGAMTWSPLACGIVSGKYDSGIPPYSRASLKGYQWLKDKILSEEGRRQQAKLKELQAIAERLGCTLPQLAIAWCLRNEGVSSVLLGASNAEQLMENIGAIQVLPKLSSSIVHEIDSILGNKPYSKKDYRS

[5] = molecular target: Voltage-gated potassium channel subunit beta-2 (Rattus norvegicus) (UniProt P62483); assay: KvBeta positive modulators, primary screen, biochemical, NADPH fluorescence (AID 623); details: Recombinant KvBeta, NADPH fluorescence decrease slope, 10 min; at 10 µM; stronger effect = lower value;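 further: fluorescence intensity change per second fitted from 20 to 320 s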
[6] = molecular target: Alpha-2C adrenergic receptor (Homo sapiens) (UniProt P18825); assay: modulators of alpha2C/GIRK thallium flux, primary screen, cell-based, HEK293 alpha2C/GIRK1/2 (AID 624;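 active means fluorescence slope after compound addition differing from the mean of all screened samples at 99.7% confidence, in either direction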;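 further: slope of fluorescence ratio to pre-addition baseline per second over 15 to 24 s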); details: thallium flux BTC fluorescence, at 10 µM, actives lie on both sides
Chain of Alpha-2C adrenergic receptor (Homo sapiens) (P18825 whole entry, looked up): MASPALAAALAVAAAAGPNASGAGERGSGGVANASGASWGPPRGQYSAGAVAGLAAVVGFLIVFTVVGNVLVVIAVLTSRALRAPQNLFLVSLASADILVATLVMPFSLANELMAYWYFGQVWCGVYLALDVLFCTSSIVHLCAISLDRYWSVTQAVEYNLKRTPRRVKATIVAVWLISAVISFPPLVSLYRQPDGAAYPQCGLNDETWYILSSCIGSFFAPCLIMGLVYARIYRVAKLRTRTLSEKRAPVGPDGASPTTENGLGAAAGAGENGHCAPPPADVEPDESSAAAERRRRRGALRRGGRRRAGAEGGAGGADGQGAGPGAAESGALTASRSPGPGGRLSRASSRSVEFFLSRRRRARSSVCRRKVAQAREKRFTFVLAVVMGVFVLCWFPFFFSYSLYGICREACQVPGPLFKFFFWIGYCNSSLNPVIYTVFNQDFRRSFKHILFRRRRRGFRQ

[7] = inhibitors of Sendai virus-induced IRF3 signaling, primary screen, TLR/RLR signaling modifier project, cell-based, Sendai virus stimulus, luciferase, 10K MLSCN set (AID 602276;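 active means inhibition at or above 50% at 10 µM; inactive means inhibition below 50%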;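 further: firefly luciferase from ISG56 promoter only with Renilla not read in this screen; 0% = Sendai virus plus DMSO and 100% = medium plus DMSO without virus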); details: HEK293 RL24 IRF3 luciferase reporter, at 10 µM, stronger effect = higher value
[8] = inhibitors of poly I:C-induced TLR3 signaling, primary screen, cell-based, poly I:C stimulus, luciferase, 10K MLSCN set (AID 602277;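 active means inhibition of the reporter signal at or above 50%; inactive means inhibition below 50%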); details: HEK293-TLR3 RL24 IRF3 luciferase reporter, at 10 µM, stronger effect = higher value

| SMILES | cell count [1] | inhibition [1] | inhibition of aggregation [2] | nuclei count [2] | inhibition [3] | nuclei count [3] | fluorescence slope [4] | NADPH fluorescence slope [5] | slope [6] | inhibition [7] | inhibition [8] |
| --- | --- | --- | --- | --- | --- | --- | --- | --- | --- | --- | --- |
| CC1CN(C(=O)CSc2nnc(-c3ccc(Cl)cc3)n2C)CC(C)O1 (configuration not stated) | 345 | 1.1% (inactive) | -13.2% (inactive) | 91.5% | -122% (inactive) | 124% | -0.275 (inactive) | -3.8e-05 (inactive) | 0.00669 (inactive) | -5.39% (inactive) | -17.3% (inactive) |
| O=[n+]1c2c(n([O-])c3c1CCCC3)CCCC2 | 658 | 5.8% (inactive) | -17.7% (inactive) | 109% | 54.7% (inactive) | 75.8% | -0.399 (inactive) | -6.5e-05 (inactive) | 0.00619 (inactive) | 11.8% (inactive) | 24% (inactive) |
| Cc1ccc(S(=O)(=O)NC(=O)c2cc(C)n(CCCn3ccnc3)c2C)cc1 | 218 | -2.9% (inactive) | 9.2% (inactive) | 92.3% | -86.6% (inactive) | 108% | -0.596 (inactive) | -2.4e-05 (inactive) | 0.00417 (inactive) | 11.6% (inactive) | 13.5% (inactive) |
| COc1ccc(C)cc1-n1c(N)c(C#N)c(C#N)c1-c1ccc(OC)c(OC)c1OC | 676 | -3.9% (inactive) | 16.9% (inactive) | 86% | -9.7% (inactive) | 105% | -0.537 (inactive) | 2.9e-05 (inactive) | 0.00611 (inactive) | 12% (inactive) | 32.6% (inactive) |
| Cc1c(NC(=O)Cn2nc(C(=O)O)c3ccccc3c2=O)c(=O)n(-c2ccccc2)n1C | 521 | -10.8% (inactive) | -2.1% (inactive) | 93.8% | -148% (inactive) | 111% | -0.541 (inactive) | 3.3e-05 (inactive) | 0.00605 (inactive) | -13.8% (inactive) | -13.3% (inactive) |
| CCOC(=O)N1CCC(NC(=O)C2CCN(S(=O)(=O)c3cccc4cccnc34)CC2)CC1 | 595 | 1.8% (inactive) | -71.5% (inactive) | 11.3% | 9.6% (inactive) | 107% | -0.558 (inactive) | -2.8e-05 (inactive) | 0.00729 (inactive) | 12% (inactive) | 35.6% (inactive) |
| CN(c1ccccc1C(N)=O)S(=O)(=O)c1ccccc1 | 385 | -2.9% (inactive) | -21.8% (inactive) | 95.6% | -266% (inactive) | 108% | -0.355 (inactive) | 1.6e-05 (inactive) | 0.00547 (inactive) | 13% (inactive) | 22.7% (inactive) |
| CC(C)(C)SCCNC(=O)COc1ccc(Cl)cc1 | 237 | 3.4% (inactive) | 19.9% (inactive) | 83.8% | -272% (inactive) | 147% | -0.419 (inactive) | 1.6e-05 (inactive) | 0.00681 (inactive) | -15.2% (inactive) | -2.28% (inactive) |
| c1cn(C23CC4CC(CC(C4)C2)C3)cn1 | 362 | 0.8% (inactive) | -9.2% (inactive) | 108% | 45.7% (inactive) | 110% | -0.489 (inactive) | -5.6e-05 (inactive) | 0.00411 (inactive) | 11.8% (inactive) | 16.7% (inactive) |
| Cc1cccc(NC(=O)CSc2nnc(-c3cc(C)n(-c4ccccc4)c3C)o2)c1C | 590 | -16.6% (inactive) | -14.8% (inactive) | 48% | -27.3% (inactive) | 111% | -0.6 (inactive) | -1.4e-05 (inactive) | 0.00877 (inactive) | 5.08% (inactive) | 52.9% (active) |
| O=C(O)c1ccc2c3c(ncnc13)-c1ccccc1C2=O | 336 | -10.1% (inactive) | -50.8% (inactive) | 9.6% | -34.1% (inactive) | 93% | -0.155 (inactive) | -4.9e-06 (inactive) | 0.0028 (inactive) | 18.4% (inactive) | 26.7% (inactive) |
| CCN1CCN(C(c2ccc(F)cc2)c2nnnn2Cc2cccs2)CC1 (configuration not stated) | 605 | -8.6% (inactive) | 1.9% (inactive) | 48.7% | -35.5% (inactive) | 96.1% | -0.339 (inactive) | 1.5e-05 (inactive) | 0.00582 (inactive) | 4.23% (inactive) | 21.4% (inactive) |
| S=c1[nH]nc(-c2ccccc2)n1C1C=CCCC1 (configuration not stated) | 240 | 0.4% (inactive) | 14.7% (inactive) | 94% | -329% (inactive) | 146% | -0.465 (inactive) | -1.5e-05 (inactive) | 0.00318 (inactive) | 4.48% (inactive) | 35.6% (inactive) |
| CN(Cc1nc(-c2ccncc2)no1)S(=O)(=O)c1ccc(Cl)cc1 | 601 | -6.4% (inactive) | -0.9% (inactive) | 88.3% | 1% (inactive) | 94.8% | -0.543 (inactive) | 6.1e-06 (inactive) | 0.00478 (inactive) | -18.2% (inactive) | -26.6% (inactive) |
| O=C(Nc1ccc2c(c1)OCO2)c1ccc(CN2CCOCC2)cc1 | 361 | -5.1% (inactive) | -32% (inactive) | 110% | -117% (inactive) | 122% | -0.491 (inactive) | -3.3e-05 (inactive) | 0.00498 (inactive) | -25.7% (inactive) | -76.1% (inactive) |
| CCN(CC)CCCN1C(=O)C(O)=C(C(=O)c2ccco2)C1c1ccc(C)o1 (configuration not stated) | 330 | 22.9% (inactive) | -17.3% (inactive) | 106% | -22.2% (inactive) | 99.7% | -0.607 (inactive) | -3.7e-05 (inactive) | 0.00682 (inactive) | 8.72% (inactive) | 8.23% (inactive) |
| Cc1occc1C(=O)N1CCN(Cc2ccccc2)CC1 | 661 | -9% (inactive) | 8.8% (inactive) | 75.8% | -40.1% (inactive) | 104% | -0.483 (inactive) | -3.8e-05 (inactive) | 0.00745 (inactive) | 7.4% (inactive) | 34.1% (inactive) |
| Cc1ccc(-c2nnc3c4ccccc4c(C)nn23)cc1NC(=O)c1ccco1 | 641 | -11% (inactive) | 17.5% (inactive) | 102% | -106% (inactive) | 115% | -0.602 (inactive) | 2.3e-05 (inactive) | 0.00729 (inactive) | -0.847% (inactive) | -4.54% (inactive) |
| CCCc1nnc(SCC(=O)N2CCOCC2)n1Cc1ccco1 | 660 | -2.2% (inactive) | -10.6% (inactive) | 96.5% | -0.5% (inactive) | 101% | -0.617 (inactive) | -5.1e-05 (inactive) | 0.0036 (inactive) | 19.5% (inactive) | 22.7% (inactive) |
| COc1ccc(CN(Cc2nc3ccccc3c(=O)[nH]2)C(=O)NC2CCCCC2)cc1 | 389 | -8.4% (inactive) | 4.6% (inactive) | 100% | -95.3% (inactive) | 84.3% | -0.359 (inactive) | -2.1e-05 (inactive) | 0.00294 (inactive) | 15.1% (inactive) | 29.3% (inactive) |
| COc1ccc(OC)c(Nc2nc(-c3sc(N)nc3C)cs2)c1 | 715 | -8.6% (inactive) | 11.3% (inactive) | 104% | -77.1% (inactive) | 105% | -0.34 (inactive) | -4.1e-05 (inactive) | 0.00384 (inactive) | -4.79% (inactive) | -10.6% (inactive) |
| COC(=O)C1=C(C)NC2=C(C(=O)CCC2)C1c1coc2ccccc2c1=O (configuration not stated) | 322 | -2.1% (inactive) | 14.4% (inactive) | 98.3% | -47.5% (inactive) | 111% | -0.244 (inactive) | 7.1e-06 (inactive) | 0.00668 (inactive) | 16.4% (inactive) | 48.4% (inactive) |
| Cc1ccc(C)c2[nH]c(=O)c(CCNC(=O)CC(C)(C)C)cc12 | 650 | -5.3% (inactive) | 33.1% (inactive) | 63.8% | 16.6% (inactive) | 90.8% | -0.557 (inactive) | -5.3e-05 (inactive) | 0.00614 (inactive) | 4.63% (inactive) | 16.5% (inactive) |
| Cc1cc(=O)n2nc(N3CCCC(C(=O)N4CCN(C)CC4)C3)sc2n1 (configuration not stated) | 465 | -0.8% (inactive) | 19.6% (inactive) | 92.4% | -186% (inactive) | 126% | -0.313 (inactive) | -3.4e-05 (inactive) | 0.00576 (inactive) | -7.33% (inactive) | 5.83% (inactive) |
| O=C(CSc1nnc(CNC(=O)c2cccs2)o1)NC1CCCC1 | 613 | -14.4% (inactive) | 10.3% (inactive) | 93.1% | -2.3% (inactive) | 123% | -0.318 (inactive) | -5e-05 (inactive) | 0.00569 (inactive) | 16.7% (inactive) | 12.5% (inactive) |
| Cc1ccc(Nc2nc(N)nc(CN3CCCCCC3)n2)cc1 | 350 | 6.8% (inactive) | 2.4% (inactive) | 96.1% | 69.8% (active) | 88.8% | -0.449 (inactive) | -2.5e-05 (inactive) | 0.00438 (inactive) | 8.97% (inactive) | 24.6% (inactive) |
| CCOC(=O)N1CCN(c2c(N3CCN(c4ccccn4)CC3)c(=O)c2=O)CC1 | 555 | 3.4% (inactive) | 25.3% (inactive) | 76.1% | -24.6% (inactive) | 119% | -0.506 (inactive) | -5.8e-06 (inactive) | 0.00633 (inactive) | 9.82% (inactive) | 16.3% (inactive) |

From PubChem BioAssay
